# According to PubChem BioAssay (NCATS):
# Several values for one entry are separate records, joined by “and”; a condition that tells them apart may be missing. Identical values can stand only once. Results filed as inconclusive are left out. Activity calls are given as the source filed them. Unless noted, calls follow the shape of the dose curve; as a rule, active = well fitted curve in the direction sought with a large enough effect; inconclusive = small, poorly fitted or top-dose-only effect, or another doubt; inactive = no such curve, though single readings can be large; an effect the other way counts as inactive or inconclusive.
# How the values were obtained:
# [1] = qHTS for compounds that reverse cellular toxicity of Amyloid beta (A-beta) peptide in yeast: LOPAC Validation Assay (AID 720559);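 also: plate controls were DMSO for no effect and equimolar ferric chloride plus clioquinol rescue for full effect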
# Outline: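 OD600 growth readout after 48 hr at 30 C; A-beta-toxic yeast plus pinned compounds in medium. Normalization: DMSO = negative, equimolar FeCl3 + clioquinol = positive.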
# [2] = qHTS for Activators of Parkin Expression: LOPAC Validation Assay (NLuc Reporter) (AID 720572;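 also: 0% = DMSO and 100% = positive control compound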)
# Outline: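 Parkin promoter-driven FLuc/NLuc neuronal reporter cells; 24 h plating, 7-pt dose response, 24 h at 37 C/5% CO2; FLuc then NanoLuc reagent, 10 min each, luminescence; DMSO/positive control normalized.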
# [3] = qHTS for Activators of Parkin Expression: LOPAC Validation Assay (FLuc Reporter) (AID 720573;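 also: 0% = DMSO and 100% = positive control compounds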)
# Outline: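 FLuc luminescence read-out from a neuronal line expressing a Parkin-promoter-driven coincidence reporter. Cells treated 24 h at 37 C, 5% CO2 with compounds at 7 concentrations; signal increase normalized to DMSO and positive control.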
# [4] = qHTS profiling of the MIPE4 collection as inhibitors of Plasmodium falciparum (3D7) proliferation (AID 743344; call rule not given here;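 also: scaled between DMSO vehicle wells and 0.29 µM artemisinin as full inhibition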); conditions: P. falciparum 3D7 in erythrocytes, SYBR Green DNA fluorescence, 72 h; at 28.5 µM (top of the series) unless noted
# Outline: (§1)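 Erythrocytes infected with P. falciparum (0.3% parasitemia, 2.5% hematocrit) incubated with compounds 72 h at 37 C, 5% CO2. Lysis with saponin/Triton buffer containing SYBR Green I, overnight at room temperature in the dark; DNA fluorescence (485/535 nm) normalised to 0.29 uM artemisinin and DMSO.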
# [5] = qHTS profiling of the MIPE4 collection as inhibitors of Plasmodium falciparum (DD2) proliferation (AID 743345; call rule not given here); conditions: P. falciparum Dd2 in erythrocytes, SYBR Green DNA, 72 h; at 28.5 µM (top of the series) unless noted
# Outline: as §1
# [6] = qHTS Assay for Identifying Gametocytocidal Compounds (AID 743244);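 also: % is scaled to controls: 0 for no effect and ±100 for the full control effect; actives lower the fluorescent signal which means gametocytes are killed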; conditions: P. falciparum 3D7 stage III-V gametocytes, alamarBlue, 72 h; max response: stronger effect = lower value
# Outline: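 Compounds are pinned into medium, gametocytes (stage III–V, 3D7, 20,000 cells/well) added, and plates held 72 h at 37 °C in 5% CO2. AlamarBlue follows for 24 h before fluorescence reading.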
# [7] = qHTS profiling for inhibitors of Plasmodium falciparum (3D7) proliferation (AID 743322);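 also: infected erythrocytes exposed to compound for 72 h before lysis; 100% = DMSO vehicle wells and 0% = 0.29 µM artemisinin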; conditions: P. falciparum 3D7 proliferation; at 28.7 µM (top of the series)
# Outline: as §1
# [8] = qHTS profiling for inhibitors of Plasmodium falciparum (DD2) proliferation (AID 743323; call rule not given here); conditions: lower = more inhibition; at 28.7 µM (top of the series)
# Outline: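 Parasite DNA quantified by SYBR Green fluorescence (ex 485, em 535 nm) after saponin/Triton lysis and overnight dark incubation. Cultures: 0.3% parasitemia, 2.5% hematocrit, 72 h, 37 C; data scaled between DMSO and 0.29 uM artemisinin.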
# [9] = qHTS profiling for inhibitors of Plasmodium falciparum (HB3) proliferation (AID 743324); conditions: Plasmodium falciparum HB3 blood-stage proliferation; at 28.7 µM (top of the series);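 also: 100% = DMSO vehicle wells and 0% = artemisinin-treated control wells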
# Outline: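 P. falciparum HB3 grown in erythrocytes (0.3% parasitemia, 2.5% hematocrit final) with compound for 72 h at 37 C, 5% CO2. Parasite DNA detected by SYBR Green after saponin/triton lysis overnight; normalized to 0.29 uM artemisinin and DMSO.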
# [10] = biological target: Arylsulfatase A (Homo sapiens) (UniProt P15289); test: qHTS screen for enhancers of Arylsulfatase A (ASA1): LOPAC Validation Assay (AID 720538); conditions: outcome: dose series up to 57.5 µM
# Outline: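 Read-out: fluorescence at Ex=525/Em=598 nm after 1N NaOH final stop. Patient fibroblasts carrying ASA-I179S had 48h compound exposure, then 14h room-temperature pNCS hydrolysis (0.5mM final) in lysis buffer. Signal increase = enhanced activity.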
# [11] = biological target: Hexokinase-4 (Homo sapiens) + Glucokinase regulatory protein (Homo sapiens) (UniProt P35557+Q14397); test: qHTS assay for inhibitors of recombinant human GCK-GKRP interaction: Diaphorase-coupled assay (AID 743205)
# Outline: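 Resorufin fluorescence (525/590 nm), read each minute over 30 min, reports GCK activity coupled via G6PDH and diaphorase. Reaction: 10 nM GST-GCK, 10 nM FLAG-GKRP, 5 mM glucose, 0.4 mM ATP, 0.15 mM NADP+, 0.1 mM resazurin.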
# Hexokinase-4 (Homo sapiens) + Glucokinase regulatory protein (Homo sapiens), sequence (P35557 whole entry, looked up): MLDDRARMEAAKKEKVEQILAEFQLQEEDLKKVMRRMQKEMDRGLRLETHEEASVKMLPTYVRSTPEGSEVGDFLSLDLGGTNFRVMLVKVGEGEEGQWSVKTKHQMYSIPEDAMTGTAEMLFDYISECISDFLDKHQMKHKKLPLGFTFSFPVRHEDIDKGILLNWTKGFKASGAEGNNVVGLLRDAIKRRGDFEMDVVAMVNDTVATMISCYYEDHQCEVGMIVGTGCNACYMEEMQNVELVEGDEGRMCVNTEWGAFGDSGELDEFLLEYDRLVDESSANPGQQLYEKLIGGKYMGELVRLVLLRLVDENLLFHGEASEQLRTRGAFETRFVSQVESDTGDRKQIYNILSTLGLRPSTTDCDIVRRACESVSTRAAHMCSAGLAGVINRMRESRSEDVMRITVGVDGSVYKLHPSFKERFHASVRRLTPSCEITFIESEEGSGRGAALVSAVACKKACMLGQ
# Hexokinase-4 (Homo sapiens) + Glucokinase regulatory protein (Homo sapiens), sequence (Q14397 whole entry, looked up): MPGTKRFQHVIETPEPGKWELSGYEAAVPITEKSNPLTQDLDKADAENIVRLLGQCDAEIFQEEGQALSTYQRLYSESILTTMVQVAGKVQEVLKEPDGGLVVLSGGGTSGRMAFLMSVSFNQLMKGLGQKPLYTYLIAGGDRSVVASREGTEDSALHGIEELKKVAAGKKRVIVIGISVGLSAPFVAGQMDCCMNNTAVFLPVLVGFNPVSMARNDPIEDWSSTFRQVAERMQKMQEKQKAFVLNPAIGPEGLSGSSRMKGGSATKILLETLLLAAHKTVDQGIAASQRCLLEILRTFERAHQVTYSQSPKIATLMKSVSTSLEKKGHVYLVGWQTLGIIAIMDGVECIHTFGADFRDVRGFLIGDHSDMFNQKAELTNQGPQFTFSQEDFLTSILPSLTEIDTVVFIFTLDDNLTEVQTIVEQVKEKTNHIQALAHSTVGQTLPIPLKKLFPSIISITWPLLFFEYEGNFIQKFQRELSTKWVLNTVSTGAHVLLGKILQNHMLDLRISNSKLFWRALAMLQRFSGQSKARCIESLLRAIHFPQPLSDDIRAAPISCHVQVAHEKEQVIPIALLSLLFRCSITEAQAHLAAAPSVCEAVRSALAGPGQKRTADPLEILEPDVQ
# Arylsulfatase A (Homo sapiens), sequence (P15289 whole entry, looked up): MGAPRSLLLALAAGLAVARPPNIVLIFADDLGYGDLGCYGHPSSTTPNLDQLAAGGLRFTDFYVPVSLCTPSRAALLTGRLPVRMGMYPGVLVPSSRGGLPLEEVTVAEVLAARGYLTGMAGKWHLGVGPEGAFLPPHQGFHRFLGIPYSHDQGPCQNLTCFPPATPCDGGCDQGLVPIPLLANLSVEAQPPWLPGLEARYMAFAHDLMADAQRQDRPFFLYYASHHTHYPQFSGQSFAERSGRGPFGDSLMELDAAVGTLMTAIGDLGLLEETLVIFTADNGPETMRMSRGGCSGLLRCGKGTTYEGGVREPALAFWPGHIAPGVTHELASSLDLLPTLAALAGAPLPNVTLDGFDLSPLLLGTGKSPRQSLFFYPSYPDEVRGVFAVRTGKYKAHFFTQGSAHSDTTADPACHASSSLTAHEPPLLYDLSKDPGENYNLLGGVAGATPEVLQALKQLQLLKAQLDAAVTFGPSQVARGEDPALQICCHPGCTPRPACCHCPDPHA
compound,measurement,setting,value
COc1ccc(Cc2nccc3cc(OC)c(OC)cc23)cc1OC,outcome,[1],inactive
same,Potency,[2],inactive
same,Potency,[3],inactive
same,"parasite growth, % of DMSO control",[4],5.44%
same,"parasite growth remaining, % of DMSO control (lower = more inhibition)",[5],11.3%
Cc1cnc(C(=O)O)c[n+]1[O-],max response,[6],8.17% (inactive) and 2.06% (inactive) and -4.26% (inactive)
same,"parasite growth, % of DMSO control",[4],97%
same,"parasite growth remaining, % of DMSO control (lower = more inhibition)",[5],104%
Cn1c(N2CCCCS2(=O)=O)nc(C(=O)NCc2ccc(F)cc2)c(O)c1=O,"parasite growth, % of DMSO control",[4],101%
same,"parasite growth remaining, % of DMSO control (lower = more inhibition)",[5],104%
CC(=O)Oc1cc2c(s1)CCN(C(C(=O)C1CC1)c1ccccc1F)C2 (centres undefined),max response,[6],3.57% (inactive)
same,"parasite growth, % of DMSO control",[4],56.7%
same,"parasite growth remaining, % of DMSO control (lower = more inhibition)",[5],95.5%
CC[C@H]1OC(=O)[C@H](C)[C@@H](O[C@H]2C[C@@](C)(OC)[C@@H](O)[C@H](C)O2)[C@H](C)[C@@H](O[C@@H]2O[C@H](C)C[C@H](N(C)C)[C@@H]2O)[C@](C)(O)C[C@@H](C)CN(C)[C@H](C)[C@@H](O)[C@]1(C)O,remaining parasite growth % (stronger effect = lower value),[7],11.3%
same,"activity, percent of control",[8],19.2%
same,"remaining proliferation (% of control), lower = more inhibition",[9],31.5%
same,"parasite growth, % of DMSO control",[4],33.2%
same,"parasite growth remaining, % of DMSO control (lower = more inhibition)",[5],24.6%
OC[C@@H](O)[C@H](O)[C@H](O)[C@@H](O)CO,max response,[6],1.74% (inactive) and -2.1% (inactive)
Cc1nnc(C(C)C)n1C1C[C@H]2CC[C@@H](C1)N2CC[C@H](NC(=O)C1CCC(F)(F)CC1)c1ccccc1 (some centres undefined),"parasite growth, % of DMSO control",[4],69.7%
same,"parasite growth remaining, % of DMSO control (lower = more inhibition)",[5],100%
CC(C(=O)O)c1ccc(-c2ccccc2)c(F)c1 (centres undefined),max response,[6],6.81% (inactive)
C[N+](C)(C)CCCCCC[N+](C)(C)C,outcome,[10],inactive
same,outcome,[1],inactive
same,Potency,[2],inactive
same,Potency,[3],inactive
same,outcome,[11],inactive
same,max response,[6],5.46% (inactive) and 9.66% (inactive) and 12.2% (inactive)
O=C(O)c1c(Cl)c(Cl)c(Cl)c(Cl)c1-c1c2cc(I)c(=O)c(I)c-2oc2c(I)c(O)c(I)cc12,max response,[6],-8.78% (inactive)
same,"parasite growth, % of DMSO control",[4],83.8%
same,"parasite growth remaining, % of DMSO control (lower = more inhibition)",[5],97.1%
CC=C(C)C(=O)O[C@H]1C(C)=C[C@]23C(=O)[C@@H](C=C(CO)[C@@H](O)[C@]12O)[C@H]1[C@@H](C[C@H]3C)C1(C)C,"parasite growth, % of DMSO control",[4],18.7%
CCN(CC)CCNC(=O)c1ccc(N)cc1,outcome,[10],inactive
same,outcome,[1],inactive
same,Potency,[2],inactive
same,Potency,[3],inactive
same,outcome,[11],inactive
same,max response,[6],34.9% (inactive)
O=C(O)CCc1nc(-c2ccccc2)c(-c2ccccc2)o1,outcome,[10],inactive
same,outcome,[1],inactive
same,Potency,[3],inactive
same,max response,[6],14.6% (inactive) and 5.09% (inactive)
CCCCCN(C)CCC(O)(P(=O)(O)O)P(=O)(O)O,outcome,[10],inactive
same,outcome,[1],inactive
same,Potency,[2],inactive
same,Potency,[3],inactive
same,outcome,[11],inactive
same,"parasite growth, % of DMSO control",[4],92.2%
same,"parasite growth remaining, % of DMSO control (lower = more inhibition)",[5],92.9%
COc1cccc(-c2cc(=O)c3ccccc3o2)c1N,outcome,[1],inactive
same,Potency,[2],inactive
same,outcome,[11],inactive
same,"parasite growth, % of DMSO control",[4],73.4%
same,"parasite growth remaining, % of DMSO control (lower = more inhibition)",[5],91.1%
CC(=O)CCCCn1c(=O)c2c(ncn2C)n(C)c1=O,outcome,[1],inactive
same,Potency,[2],inactive
same,Potency,[3],inactive
same,outcome,[11],inactive
same,max response,[6],-1.45% (inactive) and 1.03% (inactive)
